Experimental data as given in PubChem BioAssay (NCI).
Compounds without any hit were thinned out: in the full panel of roughly 83,000, 20% have a hit.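 Method: cells in 96-well plates; compound added at one concentration; 48 h incubation; percent growth measured; values under 10 scored active.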 Unmarked numbers belong to inactive results. Activity calls are given as the source filed them.

Each molecule was assayed on SW-620 colon (assay: NCI-60 one-dose screen, 48 h (100 = growth as untreated, 0 = no growth, -100 = all killed)). Conditions: 10 µM unless noted.

How did the growth turn out when `CCOc1cccc(/C(N)=N/C(N)=N/c2nc3ccccc3s2)c1` was run?
The growth was 102%.

How did the growth turn out when `Cc1ccc2c(n1)C(=O)C(Cl)=C(Nc1cc(C(F)(F)F)cc(C(F)(F)F)c1)C2=O` was run?
Its growth is 2.41% (active).

`CC(C)(C)OC(=O)NCc1ccc(CNc2c([N+](=O)[O-])cnc3ccccc23)cc1` was tested. Which growth did it give?
Its growth is 89.6%.

`C#CCOc1cccc(-c2nc(N)nc(Nc3ccccc3SSc3ccccc3Nc3nc(N)nc(-c4cccc(OCC#C)c4)n3)n2)c1` was tested. Which growth did it give?
The growth was 71.4%.

Which growth does the source give for `CN1CCN(c2ccc(Nc3nc(NCCNS(=O)(=O)c4ccccc4)c4sccc4n3)cc2)CC1` here?
The growth was 101%.

With `C=C(C=O)[C@@H]1CC[C@]2(C(=O)O)CC[C@]3(C)C(CC[C@@H]4[C@@](C)(CCC#N)[C@H](C(=C)C=O)CC[C@]43C)[C@@H]12` (stereo not given in full) as the molecule, how does the growth read?
Its growth is 10.9%.

Which growth does the source give for `O=C(CSc1nc2ccccc2c(=O)n1-c1ccccc1)N/N=C/c1ccc(Oc2ccc(Br)cc2)cc1` here?
The growth was 29.6%.

How did the growth turn out when `CC(C)C(/C=C/c1[nH]ncc1-c1cc(Cl)ccc1O)N1CCOCC1` (stereo not given) was run?
The growth was 98.4%.

How did the growth turn out when `N#Cc1c(-c2cccs2)cc(-c2cnccn2)nc1SCC(=O)N/N=C/c1ccc(Cl)cc1` was run?
Its growth is 93.1%.

How did the growth turn out when `CN1CCN(c2ccc(Nc3nc(NCCCNS(=O)(=O)c4ccc(Cl)cc4)c4sccc4n3)cc2)CC1` was run?
Its growth is 20.7%.

For `O=C1[C@@H]2Cc3c([nH]c4ccccc34)[C@H](c3ccc(Br)cc3)N2C(=O)CN1C1CCN(Cc2c(Cl)cccc2Cl)CC1`, which growth is on record?
The growth was 92.7%.

`COc1ccc(NC(=O)CCCCCCNC(=O)C(O)(O)C(F)(F)F)cc1` was tested. Which growth did it give?
The growth was 10.2%.

`CCCCSC1=C(Cl)CN(c2ccc(Cl)cc2)C1=O` was tested. Which growth did it give?
Its growth is 104%.

Which growth does the source give for `CN(C)CCCOc1ccc(C(=C(c2ccccc2)C2CCCC2)c2ccc(OCCCN(C)C)cc2)cc1` here?
The growth was -34.2% (active).

`CN1CCN(c2ccc(Nc3nc(NCCCNS(=O)(=O)c4cccc5ccccc45)c4sccc4n3)cc2)CC1` was tested. Which growth did it give?
The growth was -0.438% (active).

How did the growth turn out when `CCN(CC)c1ccc(/C=N/NC(=O)c2ccc(S(N)(=O)=O)cc2)cc1` was run?
Its growth is 40.4%.

With `C#C[C@]1(O)CC[C@H]2[C@@H]3CC=C4c5sc(Nc6cc(C)cc(C)c6)nc5CC[C@]4(C)[C@H]3CC[C@@]21C` as the molecule, how does the growth read?
The growth was -20.1% (active).

With `CN(C)c1ccc(-c2cc(-c3c[nH]c4ccccc34)nc(N)c2C#N)cc1` as the molecule, how does the growth read?
Its growth is 21.4%.

How did the growth turn out when `C#C[C@]1(O)CC[C@H]2[C@@H]3CC=C4c5sc(Nc6cc(Cl)ccc6OC)nc5CC[C@]4(C)[C@H]3CC[C@@]21C` was run?
Its growth is -20.7% (active).

For `Cc1cc(=O)[nH]c(O)c1C#N`, which growth is on record?
Its growth is 96.6%.

Which growth does the source give for `Cc1ccc(C(=O)CSc2nc3ccccc3c(=O)n2C)cc1` here?
The growth was 99.2%.

`O=C(NCCNc1cc(-c2cn(-c3ccccc3)nc2-c2cccc(O)c2)ccn1)Nc1cc(C(F)(F)F)cc(C(F)(F)F)c1` was tested. Which growth did it give?
The growth was 101%.

How did the growth turn out when `N/C(=N\C(N)=N\c1nc2ccccc2s1)c1ccc(Cl)cc1` was run?
The growth was 103%.

How did the growth turn out when `C#CCN(C)CCCOc1ccc(NCc2ccc(/C=C/C(=O)NO)cc2)cc1Cl` was run?
The growth was 10.1%.

For `C#CCOc1ccccc1/C=N/Nc1nc(-c2ccc(Cl)cc2)cs1`, which growth is on record?
The growth was 93.4%.

How did the growth turn out when `O=S(=O)(NCCCNc1nccc(-c2[nH]c(-c3ccccc3)nc2-c2ccc(F)c(O)c2)n1)c1cccc(F)c1` was run?
Its growth is 120%.

With `O=C(CSc1nc2ccccc2c(=O)n1CCc1ccccc1)Nc1ccc(S(=O)(=O)Nc2ccc(Cl)nn2)cc1` as the molecule, how does the growth read?
Its growth is 91.3%.

For `Nc1nc(=O)n([C@H]2C[C@H](O)[C@@H](CO)O2)cc1C=O`, which growth is on record?
The growth was 107%.

Which growth does the source give for `O=C(Nc1ccc(Cl)c(C(F)(F)F)c1)Nc1ccc2c(ccn2C(=O)c2cccc(F)c2)c1` here?
The growth was 40.9%.

With `CCN1CCN(c2ccc(NC(=O)Nc3ccc4c(ccn4-c4ccnc(C(=O)NC)c4)c3)cc2C(F)(F)F)CC1` as the molecule, how does the growth read?
The growth was -56.2% (active).

How did the growth turn out when `O=C(CCCCCCN1CC(=O)N2[C@@H](c3ccccc3Br)c3[nH]c4ccccc4c3C[C@H]2C1=O)NO` was run?
The growth was 24.7%.

How did the growth turn out when `COc1ccc2[nH]cc(-c3nc(N)nnc3-c3cn(C)c4ccc(Br)cc34)c2c1` was run?
The growth was 20.9%.

Which growth does the source give for `C#Cc1nc(/C=C\CCCCCCC(=O)NO)cs1` here?
The growth was 23.9%.

For `CC(=O)OC[C@]12CC[C@@H](C(=O)/C=C/c3cccnc3)[C@@H]1[C@H]1CC[C@@H]3[C@@]4(C)CC[C@H](OC(C)=O)C(C)(C)[C@@H]4CC[C@@]3(C)[C@]1(C)CC2`, which growth is on record?
Its growth is 7.96% (active).

Which growth does the source give for `C[C@@H]1OCC2(CCN(c3cnc(C(=O)Nc4cc(F)cc5cccnc45)cn3)CC2)[C@@H]1N` here?
Its growth is 12.5%.

`CC1=C(C)C(=O)C(Nc2ccc(C)c(C)c2)=C(Br)C1=O` was tested. Which growth did it give?
Its growth is 103%.

With `Cc1ccccc1Nc1nc(SC(C)C)nc(-c2ccccc2)c1C#N` as the molecule, how does the growth read?
Its growth is 43.1%.

`O=C1c2ccccc2C23C(=C(c4cncnc4)c4ccccc42)CCCN13` (stereo not given) was tested. Which growth did it give?
The growth was 103%.

`CC1=C(C)C(=O)C(Nc2cccc(C(=O)OC(C)(C)C)c2)=C(Cl)C1=O` was tested. Which growth did it give?
The growth was 88.7%.

With `CC(=O)Nc1cc(N2CCOCC2)c2nc(NC(=O)c3[nH]c(C)c(Cl)c3Cl)sc2c1` as the molecule, how does the growth read?
The growth was 84.4%.
